Screening data from PubChem BioAssay.
A selection: hits, their analogues and other compounds. The true share with any hit is near 7.6%.
RORgamma inh: inhibitors of mouse ROR gamma transcriptional activity; AID 2551; Potency, µM (series often up to 53.6 µM), without a hit: top-dose activity change, negative = inhibition, actives largely listed as inhibitors; 310,000 compounds, 5.4% hits; P51450; Drosophila S2 Gal4-RORgamma UAS-luciferase reporter, 20 h; also: potency is read from the fitted curve at half-maximal effect; % is scaled to controls: 0 for no effect and ±100 for the full control effect; nearly all actives have a fitted effect of over 60% in size
Target sequence (P51450 whole entry, looked up, the tested form may be a part): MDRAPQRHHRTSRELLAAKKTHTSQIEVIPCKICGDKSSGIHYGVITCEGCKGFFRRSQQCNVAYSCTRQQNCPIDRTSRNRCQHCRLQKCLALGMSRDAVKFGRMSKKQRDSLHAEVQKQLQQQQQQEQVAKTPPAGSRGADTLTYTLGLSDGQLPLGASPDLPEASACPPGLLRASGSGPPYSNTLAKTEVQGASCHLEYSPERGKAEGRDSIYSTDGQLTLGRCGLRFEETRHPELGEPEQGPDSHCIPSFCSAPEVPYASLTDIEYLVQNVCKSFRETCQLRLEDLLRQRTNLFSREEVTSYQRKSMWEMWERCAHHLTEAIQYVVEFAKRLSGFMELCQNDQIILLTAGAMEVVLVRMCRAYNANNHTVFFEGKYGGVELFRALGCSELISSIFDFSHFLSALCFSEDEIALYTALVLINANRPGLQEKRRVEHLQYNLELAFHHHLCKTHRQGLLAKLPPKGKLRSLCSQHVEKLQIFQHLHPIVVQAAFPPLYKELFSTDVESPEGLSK
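Luminescence from a UAS-regulated Photinus luciferase reporter in stably transfected Drosophila Schneider cells is measured; decreased signal marks ROR gamma inhibition. Fusion expression is induced by 700 uM copper sulfate for 20 hr.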
BRCA1 expr act: activators of BRCA1 expression; MCF7-BRCA1-FFLuc reporter, luminescence, 48 h; response scale: scaled: vehicle 0%, 10 µM genistein 100%; Potency, µM (titrated, usually from 46.1 µM), without a hit: top-dose activation, actives largely listed as activators; 380,000 compounds, 1.1% hits; AID 624202; also: potency is read from the fitted curve at half-maximal effect; nearly all actives have a fitted effect of over 80% in size
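Compounds are tested at multiple concentrations on MCF7 BRCA1-luciferase reporter cells seeded at 2000 per well; after 48 h, a single luminescence end-point is taken and curves fitted to the normalized data.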
p53 reactivation: restores transcriptional activity of mutant p53; H1299 p53-A138V BP100-luciferase reporter, luminescence, 24 h; Potency, µM (top dose mostly 92.2 µM), inactives show at the highest dose activity change, positive = activation, usual class: activators; 320,000 compounds, 0.063% hits; also: potency is read from the fitted curve at half-maximal effect; % of control where 0% means no effect; nearly all actives have a fitted effect of over 45% in size
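p53-null H1299 cells stably carrying temperature-sensitive p53-A138V and a BP100-luciferase reporter were pinned with compounds (4-point, 1:5 series) and held 24 hrs at 37 deg C. Luminescence was read 10 min after detection reagent.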
Gal4-VP16 FLuc: inhibits Gal4-VP16 luciferase reporter, ROR gamma counter-screen. Drosophila S2 Gal4-VP16 UAS-luciferase, luminescence, 20 h. Potency, µM (highest dose often 53.6 µM), for the others: top-dose activity, negative = inhibition, most hits filed as inhibitors. 310,000 compounds, 3.5% hits;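 also: Gal4-VP16 expression switched on by copper sulfate through the metallothionein promoter; potency is read from the fitted curve at half-maximal effect; % is scaled to controls: 0 for no effect and ±100 for the full control effect; nearly all actives have a fitted effect of over 50% in size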
Giardia kill: kills Giardia lamblia; 340,000 compounds, 0.15% hits; AID 540267; activity change, % at 7.66 µM, hits read low; Giardia lamblia trophozoite viability; in the data active = activity change below about -80%; inconclusive = between about -30% and that limit;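 also: parasites exposed to compound for two days anaerobically before the ATP read; % is scaled to controls: 0 for no effect and ±100 for the full control effect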
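Trophozoites 100 cells/well + cpd; 48 hrs, 37 deg C, anaerobic. ATPLite 1-Step added, 15-30 min RT, luminescence read (ATP-based viability).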
ELG1 DNA repair: inhibitors of ELG1-dependent DNA repair in HEK293T cells. HEK293T ELG1-luciferase reporter, luminescence, 16 h; DNA damage induced by 5-fluorouridine. Potency, µM (top dose mostly 46.1 µM), inactives show at the highest dose activity change, negative = inhibition, most hits filed as inhibitors. 330,000 compounds, 2.3% hits. AID 504467; also: potency is read from the fitted curve at half-maximal effect; % is scaled to controls: 0 for no effect and ±100 for the full control effect; nearly all actives have a fitted effect of over 55% in size
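HEK293T cells expressing luciferase-tagged ELG1 (2,000/well) received 5-Fluorouridine plus compound or DMSO for 16 hr at 37 °C. Luciferase was read by ONE-Glo luminescence after 30 min at room temperature.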
An asterisk follows results filed as active; u = inconclusive; x = no result shown; [ ] = remark or other dose. Unless noted, calls follow the shape of the dose curve; as a rule, active = well fitted curve in the direction sought with a large enough effect; inconclusive = small, poorly fitted or top-dose-only effect, or another doubt; inactive = no such curve, though single readings can be large; an effect the other way counts as inactive or inconclusive.

SMILES	RORgamma inh	BRCA1 expr act	p53 reactivation	Gal4-VP16 FLuc	Giardia kill	ELG1 DNA repair
COc1cc(NC(=O)C2CCC(CNc3c(N4CCC(C)CC4)c(=O)c3=O)CC2)cc(OC)c1 (centres undefined)	-29%	-34%	-11%	-8%	11	u
CCC(=O)Nc1nnc(-c2ccc(OC)cc2)o1	u	0%	u	11µM*	22	u
Cn1c(Nc2ccccc2)nc2ccccc21	x	40%	x	x	5	u
Clc1cccc(Cl)c1CO/N=C/c1c(-c2ccccc2)nc2n1CCS2	7.1µM*	0%[1.84 µM]	-4%	-2%	2	-27%
O=C(NC(=S)NCc1ccc2c(c1)OCO2)c1ccccc1	20µM*	4%	-3%	18µM*	19	8%
O=c1c2ccccc2nc(/C=C/c2cccc(Br)c2)n1CCCO	35%	-61%	-2%	-3%	-9	15µM*
COc1cc(-c2coc3cc(O[C@H]4OC(CO)C(O)C(O)C4O)c(OC)c(O)c3c2=O)cc(O)c1OC (some centres undefined)	21%	x	x	-5%	x	x
Cc1ccc(/C=N/NC(=O)c2cc(-c3ccccc3)nc3ccccc23)o1	4µM*	0%	-1%	7.1µM*	18	-25%
CCCCNC(=S)NC(=O)c1ccccc1Br	7.9µM*	53%	8%	11µM*	1	u
Cc1cc(C(=O)NNC(=S)NCc2ccccc2)cs1	-23%	2%	7%	-4%	-8	6%
O=C(N/N=C/C=C\c1cccc([N+](=O)[O-])c1)c1cccnc1	6.3µM*	-29%	4%	u	17	u
COc1ccccc1NC(=O)c1nc[nH]c1C(=O)Nc1ccccc1OC	2µM*	-28%	-5%	u	-11	-5%
C/C(=N\NC(=S)NCCc1ccccc1)c1cccs1	4.5µM*	-7%	u	1.4µM*	4	-8%
COc1ccc(OC)c2sc(N(CCN(C)C)C(=O)/C=C/c3cccs3)nc12	16µM*	-47%	15%	10µM*	-15	u
O=C(NC(=S)Nc1ccccc1N1CCCC1)c1ccc(-c2cccc([N+](=O)[O-])c2)o1	13%	-45%	-8%	-23%	3	15µM*
C[C@H](CO)N1C[C@H](C)[C@H](CN(C)Cc2ccncc2)Oc2cc(-c3ccccc3F)ccc2S1(=O)=O	x	-8%	x	x	x	x
CCc1cc(-c2n[nH]c(=S)n2Cc2ccccc2)cs1	3.2µM*	-36%	6%	6.3µM*	3	8%
Cc1ccc(C(C)C)c(OCC(=O)NNC(=O)Nc2ccccc2)c1	x	-27%	x	x	-11	x
Cc1ccc(CONC(=O)c2ccc(Cl)cc2)cc1	x	8.9µM*	u	x	5	u
CN(C)C(=O)c1ccc(-c2nc(Nc3ccncc3)c3ccccc3n2)cc1	-40%	x	x	-5%	x	x
O=C1Nc2ccc(Br)cc2C1(O)c1ccccc1 (centres undefined)	8%	-31%	-4%	4%	-18	11%
CNc1cccc(-c2cccc(O)c2)n1	x	10µM*	x	x	x	x
O=C(/C=C/Nc1cccc(F)c1)c1ccco1	u	0%	u	u	2	u
CC(c1ccccc1)N1C(=O)/C(=C/c2ccncc2)SC1=S (centres undefined)	u	-67%	-14%	16µM*	10	u
O=C(COC(=O)c1ccc(Cl)c(S(=O)(=O)N2CCc3ccccc3C2)c1)Nc1ncc(Cl)cc1Cl	10%	-23%	1%	10%	12	8%
CCCc1nnc(SCC(=O)NC2CC2)n1CC	-6%	-14%	-4%	-8%	34	10%
CCCc1cc(C(=O)NNC(=S)NC2CCCCC2)cs1	3.5µM*	26%	14%	u	-8	16%
O=C(NCC1CC1)c1ccc2sc([C@@H]3O[C@H](CO)[C@H](O)[C@H](O)[C@H]3O)nc2c1	x	8%	x	x	x	x
